Screening results deposited in PubChem by National Center for Advancing Translational Sciences (NCATS).
Hits are enriched below; roughly 12% of the tested compounds scored in any of these assays.
Lassa entry inh: blocks Lassa virus binding to or entry into cells | Lassa virus pseudotype entry inhibition, cell reporter | Potency, µM (doses to about 37.9 µM), most hits filed as inhibitors | hit rate 1.2% among 300,000 | AID 540256; calls by dose curve; tested in HEK293 cells; further: nearly all actives have a fitted effect of over 50% in size
Marburg entry inh: inhibitors of Marburg virus binding or cell entry | AID 540276 | Marburg virus pseudotyped entry inhibition, cell reporter | Potency, µM (series often up to 37.8 µM), usual class: inhibitors | hit rate 1.8% among 300,000; calls by dose curve; tested in HEK293 cells
Shiga inhibitor: inhibitors of Shiga toxin in Vero cells; Vero cells, Shiga toxin protein synthesis inhibition reporter; inhibition, % at 38.7 µM; hit rate 9.2% among 290,000; in the data active means inhibition mostly above about 28%, no sharp cut-off; inactive means mostly below about 43%
Cycloheximide cs: affects cycloheximide protein synthesis inhibition readout, counter-screen | cell reporter, cycloheximide protein synthesis inhibition counterscreen | max response, % | hit rate 12% among 300,000 | AID 2314; in the data active means max response mostly above about 13%, no sharp cut-off; inactive means mostly below about 14%; further: read at 38.3 µM for the half of the compounds with a filed dose
Hits are given with their value.

What do the screens show for `CC(C)c1ccc(/C=C/C(=O)NC(=S)NN2CCOCC2)cc1`?
Shiga inhibitor: inactive; Cycloheximide cs: 17.4

How did CN1CCN(C(=O)C2=C[C@@H](C3CCCCC3)C[C@@H](OCCCCO)O2)CC1 do in these assays?
Shiga inhibitor: inactive; Cycloheximide cs: inactive

How did CCOC(=O)NN1C(=O)c2ccccc2NC1c1ccc(OC)cc1OC (centres undefined) do in these assays?
Shiga inhibitor: inactive; Cycloheximide cs: inactive

What do the screens show for `COc1ccc(Cl)cc1S(=O)(=O)N(C)CC(=O)NCc1ccc2c(c1)OCO2`?
Lassa entry inh: inactive; Marburg entry inh: inactive; Shiga inhibitor: inactive; Cycloheximide cs: inactive

What do the screens show for `c1ccc(CN2CCC3(CCCc4ccccc43)CC2)cc1`?
Lassa entry inh: inconclusive; Marburg entry inh: 6.3µM

How did Cc1noc(C)c1C(=O)N1CCC(C(=O)c2ccccc2)CC1 do in these assays?
Lassa entry inh: inactive; Marburg entry inh: inactive; Shiga inhibitor: inactive; Cycloheximide cs: inactive

What do the screens show for `COc1ccc(CNC(=O)Cc2ccc(NC(=O)N3CCSc4ncccc43)cc2)cc1OC`?
Lassa entry inh: inactive

How did CCc1ccc2ncc3c(-c4ccc(F)cc4)nn(CC(=O)NCc4ccccc4)c3c2c1 do in these assays?
Lassa entry inh: inactive

How did Cc1c(O)ccc(/C(Cc2ccc3ccccc3n2)=N\N)c1O do in these assays?
Shiga inhibitor: 68; Cycloheximide cs: 29

How did Clc1ccccc1-c1nnc2sc(-c3ccc4c(c3)OCO4)nn12 do in these assays?
Lassa entry inh: inconclusive; Marburg entry inh: inconclusive; Shiga inhibitor: 40.1; Cycloheximide cs: 19.2

Results for CCOC(=O)c1c(C)[nH]c(C=O)c1Cc1cccc(Cl)c1 ?
Lassa entry inh: 6.3µM; Marburg entry inh: inconclusive; Shiga inhibitor: inactive; Cycloheximide cs: inactive

How did Cc1ccc(C(=O)Cn2nnc(-c3ccccc3)n2)cc1 do in these assays?
Lassa entry inh: inactive; Marburg entry inh: inactive; Shiga inhibitor: 81.8; Cycloheximide cs: inactive

How did CN(C(=O)c1nn(C)c2c1CSc1ccccc1-2)c1ccccc1Cl do in these assays?
Shiga inhibitor: 33; Cycloheximide cs: 25

What do the screens show for `NC(=O)c1nsc(C(=O)N(c2ccccc2F)C(C(=O)NCc2ccccc2)c2ccc(O)cc2)c1N` (centres undefined)?
Marburg entry inh: inactive; Shiga inhibitor: inactive; Cycloheximide cs: inactive

How did O=C(CSc1nc(=O)n(CCCN2CCOCC2)c2c1CCCC2)Nc1ccc(Cl)cc1 do in these assays?
Lassa entry inh: inactive; Marburg entry inh: inactive

Results for CC(=O)c1ccn(S(=O)(=O)c2ccccc2)c1 ?
Lassa entry inh: inactive; Marburg entry inh: inconclusive; Shiga inhibitor: inactive; Cycloheximide cs: inactive

How did O=C(NNc1cccc(Cl)n1)Nc1ccc(F)cc1 do in these assays?
Lassa entry inh: inactive; Marburg entry inh: inactive; Shiga inhibitor: inactive; Cycloheximide cs: inactive

How did N#Cc1ccc(OCC(=O)OCC(=O)NC2CC2)cc1 do in these assays?
Lassa entry inh: inactive; Marburg entry inh: inactive

Results for CCSc1nc2ccc(N3C(=O)C4C5C=CC(C5)C4C3=O)cc2s1 (centres undefined) ?
Lassa entry inh: inactive; Marburg entry inh: inconclusive; Shiga inhibitor: 50; Cycloheximide cs: 27

What do the screens show for `CCCCN=CC1=C(O)CC(c2ccccc2)CC1=O` (centres undefined)?
Lassa entry inh: inactive; Marburg entry inh: inconclusive; Shiga inhibitor: inactive; Cycloheximide cs: inactive

Results for O=C1N/C(=N/N=C/c2ccc(O)cc2)SC1Cc1ccccc1 (centres undefined) ?
Lassa entry inh: 1.46µM; Marburg entry inh: inactive; Shiga inhibitor: inactive; Cycloheximide cs: inactive

Results for Cc1cc(NC(=O)c2ccco2)ccc1NC(=O)c1ccco1 ?
Lassa entry inh: inactive; Marburg entry inh: inactive; Shiga inhibitor: 70.7; Cycloheximide cs: inactive

Results for CCCN1C(=O)CC(c2ccco2)Sc2ccccc21 (centres undefined) ?
Lassa entry inh: inactive; Marburg entry inh: inactive; Shiga inhibitor: inactive; Cycloheximide cs: inactive

How did CN(c1ccccc1)c1nc2ccsc2c(=O)s1 do in these assays?
Lassa entry inh: inactive; Marburg entry inh: inconclusive; Shiga inhibitor: 97; Cycloheximide cs: 56

What do the screens show for `Nc1nc(Cl)nc2ccc(Br)cc12`?
Lassa entry inh: inactive; Marburg entry inh: inactive; Shiga inhibitor: 53; Cycloheximide cs: 67

Results for Cc1ccc(N2C(=O)C3CCCN3C2=S)cc1Cl (centres undefined) ?
Shiga inhibitor: inactive; Cycloheximide cs: inactive

Results for CCN1CCN(CC(=O)Nc2cc(C(F)(F)F)ccc2OCCOC)CC1 ?
Shiga inhibitor: inactive; Cycloheximide cs: inactive

What do the screens show for `Cc1nc2ccccc2cc1C(=O)N/N=C/c1cccs1`?
Lassa entry inh: inactive; Marburg entry inh: inactive; Shiga inhibitor: inactive; Cycloheximide cs: inactive

Results for Cn1c(N)c(C(=O)CSc2nnc(C3CC3)n2-c2ccccc2)c(=O)n(C)c1=O ?
Lassa entry inh: inactive; Marburg entry inh: inactive

How did Cc1cc(C)c2nc(N3CCC(C(=O)NCC4CCCO4)CC3)sc2c1 (centres undefined) do in these assays?
Shiga inhibitor: inactive; Cycloheximide cs: 21.0

Results for Cc1cc(C)n(-c2nnc(C)n2/N=C/c2cc(Br)ccc2OCc2ccccc2)n1 ?
Lassa entry inh: inconclusive; Marburg entry inh: inactive; Shiga inhibitor: inactive; Cycloheximide cs: 20

Results for CC(=O)c1cccc(OCc2cc(C(=O)NCCC3=CCCCC3)no2)c1 ?
Shiga inhibitor: 101; Cycloheximide cs: 42

How did COc1cccc(NC(=O)c2ccco2)c1 do in these assays?
Lassa entry inh: inactive; Marburg entry inh: inactive; Shiga inhibitor: 86; Cycloheximide cs: 36

How did Clc1ccc(CSc2ncnc3c2ncn3C2CCCCO2)cc1 (centres undefined) do in these assays?
Lassa entry inh: inactive; Marburg entry inh: inconclusive

Results for Cc1cc(NC(=O)C2CCCCC2)ncc1NC(=O)c1ccccn1 ?
Shiga inhibitor: inactive; Cycloheximide cs: inactive

How did O=c1cc(-c2ccc(O)c(O)c2)oc2cc(O)cc(O)c12 do in these assays?
Shiga inhibitor: 67.3; Cycloheximide cs: 56.3

What do the screens show for `CC(OC(=O)c1cc2ccccc2cc1O)C(=O)Nc1ccc(S(N)(=O)=O)cc1` (centres undefined)?
Shiga inhibitor: inactive; Cycloheximide cs: inactive

Results for CC1CCC/C(=C\Nc2ccc3c(c2)OCO3)C1=O (centres undefined) ?
Lassa entry inh: inactive; Marburg entry inh: inactive; Shiga inhibitor: 51; Cycloheximide cs: 33

Results for N#CC(C#N)=NNc1ccc(OC(F)(F)F)cc1 ?
Shiga inhibitor: 60.0; Cycloheximide cs: 44.1

How did CC1CCC(NC(=O)CC(NC(N)=O)c2ccccc2Cl)CC1 (centres undefined) do in these assays?
Lassa entry inh: inactive; Marburg entry inh: inactive; Shiga inhibitor: inactive; Cycloheximide cs: 31.3

Results for O=C(O)c1ccc(-c2ccc(-c3ccccc3)cc2)s1 ?
Shiga inhibitor: inactive; Cycloheximide cs: 23

Results for Cc1cc(Br)ccc1NC(=O)c1coc(=O)c2ccccc12 ?
Lassa entry inh: inactive; Marburg entry inh: inactive

What do the screens show for `CCCCc1ccc(NC(=S)Nc2ccc(Cl)c(S(=O)(=O)N(C)C)c2)cc1`?
Lassa entry inh: inconclusive; Marburg entry inh: inconclusive; Shiga inhibitor: inactive; Cycloheximide cs: inactive
